# Screening data: PubChem, several laboratories
# Compounds with a hit are over-represented: about 3.4% of the library has one in this group of screens.
# AI-2 QS modul: Vibrio harveyi AI-2 quorum sensing modulators, primary screen, JMH597 strain, luminescence/OD600 ratio | Vibrio harveyi JMH597 AI-2 luminescence/OD600 ratio, 9 h; stronger effect = lower value; strain lacks LuxN and CqsS sensors; 0 = neutral-control median | activity change, % at 7.5 µM | 300,000 compounds, 0.4% hits | AID 2094, 2009; in the data active = activity change below about -75%, passing the limit was not always enough; inconclusive = no clear call, values can overlap the other calls;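 also: luminescence divided by OD600 gain over 9 h not by final OD600 alone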
# SMARCA2 act: SMARCA2 (BRM) function activators, primary screen, cell-based, luminescence, high throughput | MG213 cells, MMTV-luciferase reporter, dexamethasone, overnight | activation, % at 9.1 µM | 370,000 compounds, 1% hits; in the data active = activation above about 7.8%;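 also: 0% = vehicle wells and 100% = reference activator wells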
# FXN GAA850 act: FXN promoter activators, primary screen, cell-based, luciferase luminescence, HEK293 lucGAA850. 360,000 compounds, 0.56% hits. activation, % at 6 µM. HEK293 lucGAA850 FXN promoter luciferase reporter, 24 h; percent of 10 µM SAHA response. AID 540364, 2011;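 active = activation above the average of all compounds screened plus 3 SD, cutoff fixed separately per campaign, cut at about 7.5% in these data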;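 also: 0% = DMSO wells and 100% = 10 µM SAHA wells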
# PG9 binder: binders of HIV-1 gp120 antibody PG9, primary screen, biochemical, TR-FRET; inhibition, % at 6.7 µM; AID 624416, 2012; 360,000 compounds, 0.43% hits; HIV-1 gp120 / PG9 antibody interaction; TR-FRET gp120-PG9 antibody binding; in the data active = inhibition above about 8.5%
# HSP90 refold inh: HSP90 inhibitors, primary screen, cell lysate, luminescence; inhibition, % at 5.6 µM; 290,000 compounds, 0.91% hits; Heat shock protein HSP 90 (rabbit reticulocyte lysate; luciferase refolding); AID 1789, 2009; Rabbit reticulocyte lysate, luciferase refolding luminescence, 3 h;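 active = inhibition above the screen-wide mean plus 3 SD, computed separately per campaign, cut at about 16% in these data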;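 also: 0% = DMSO wells and 100% = 60 µM geldanamycin wells; inhibitors lower the luminescence because luciferase stays unfolded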
# HSF1 inh: HSF1 inhibitors in luciferase reporter cells, primary screen, cell-based, NIH3T3, luminescence | NIH3T3-HGL HSE-luciferase, MG132-induced, luminescence 8 h; stronger effect = lower value | activity change, negative = inhibition, % at 7.5 µM (by protocol) | 300,000 compounds, 0.77% hits;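 active = more than half of replicate wells show activity change below -50%, luminescence cut by over half; inconclusive = some wells, but at most half, below -50%; inactive = no replicate well below -50%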;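 also: luciferase reports HSF-1 transcriptional activity via heat shock element; 0% = median of DMSO wells and -100% = zero luminescence signal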
# HSP90 inh confirm: HSP90 inhibitors, confirmation, cell lysate, luminescence. shares compounds with HSP90 refold inh. 2,300 compounds, 64% hits. rabbit reticulocyte lysate, luciferase refolding luminescence, 3 h. inhibition, % at 5.9 µM; in the data active = inhibition above about 18%;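 also: 0% = vehicle wells and 100% = reference inhibitor wells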
# luciferase ctr: firefly luciferase inhibitors, HSP90 counter-screen, confirmation, artefact control for HSP90 inhibitor project, biochemical, luminescence, triplicate; AID 1847, 2009; 2,300 compounds, 48% hits; shares compounds with HSP90 refold inh; purified native firefly luciferase; inhibition, % at 5.9 µM;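 active = inhibition above the mean inhibition of all tested sample wells plus 3 SD, cut at about 10% in these data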;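 also: 0% = DMSO with luciferase and 100% = wells lacking luciferase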
# Target sequence (P08659 whole entry, looked up): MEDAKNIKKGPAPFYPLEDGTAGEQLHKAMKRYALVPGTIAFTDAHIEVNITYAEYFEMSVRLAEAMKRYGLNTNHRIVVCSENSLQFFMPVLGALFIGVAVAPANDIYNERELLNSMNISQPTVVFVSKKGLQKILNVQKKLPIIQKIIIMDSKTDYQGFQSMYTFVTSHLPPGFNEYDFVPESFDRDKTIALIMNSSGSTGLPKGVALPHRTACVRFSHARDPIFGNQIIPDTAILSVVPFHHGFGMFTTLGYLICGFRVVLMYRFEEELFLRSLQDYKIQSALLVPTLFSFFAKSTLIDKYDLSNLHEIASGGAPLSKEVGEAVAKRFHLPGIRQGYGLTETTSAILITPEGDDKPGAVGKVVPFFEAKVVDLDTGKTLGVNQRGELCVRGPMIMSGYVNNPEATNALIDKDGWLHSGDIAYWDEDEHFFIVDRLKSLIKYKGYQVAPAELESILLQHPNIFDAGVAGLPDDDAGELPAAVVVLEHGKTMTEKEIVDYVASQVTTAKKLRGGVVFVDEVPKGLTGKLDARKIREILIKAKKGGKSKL
# Active calls of the source: *; ? = inconclusive; / = no result shown.
SMILES,AI-2 QS modul,SMARCA2 act,FXN GAA850 act,PG9 binder,HSP90 refold inh,HSF1 inh,HSP90 inh confirm,luciferase ctr
CCCc1nc(SCC(=O)Nc2nc3c(s2)CCCC3)c2ccccc2n1,15,-2,-2,0,19*,2,11,0
CC(=O)Nc1c(C(=O)Nc2ccc3c(c2)OCO3)oc2ccccc12,11,3,5,0,-7,-43,/,/
Clc1ccc2nc(-c3ccc4c(c3)OCO4)cn2c1,4,-1,-5,2,24*,7,73*,71*
CCCN(CCC)CCN1CCN(C(=O)[C@H](CCc2ccccc2)NC(=O)[C@H]2O[C@@H](n3cnc4c(N)ncnc43)[C@H](O)[C@@H]2O)CC1,/,-4,/,-1,/,/,/,/
c1ccc(-n2nnc3c(N4CCOCC4)ncnc32)cc1,7,6,-3,-1,30*,-12,66*,55*
CCCc1ccc(-c2ccc(F)c(N)c2)nc1,-2,-3,-7,0,53*,1,77*,69*
COc1ccc(CNC(=O)C2CCCN(c3nc4ccccc4o3)C2)cc1 (stereo unspecified),/,-6,/,/,/,/,/,/
O=C(O)c1ccc(NNC(=S)Nc2cc(C(F)(F)F)ccc2Cl)cc1,2,0,0,-1,61*,-2,54*,53*
COc1cc(/C=N/NC(=Nc2ccc(C)cc2)c2nc3ccccc3s2)ccc1O,12,-6,-19,0,57*,-73*,57*,49*
Nc1sc2c(c1C(=O)c1ccccc1)CCCC2,13,-3,-3,-3,31*,13,11,1
O=C(/C=C/c1ccccc1)Nc1cc(NC(=O)/C=C/c2ccccc2)cc(C(=O)O)c1,7,-1,-2,-5,32*,-3,41*,9.6*
COc1ccc2c(c1)c(C(=O)CN1CCN(Cc3ccccc3)CC1)c(C)n2C,12,-2,1,-3,28*,0,-6,-12
O=C(O)c1cccc(NC(=S)N/N=C/c2ccccn2)c1,8,5,4,-3,35*,8,61*,49*
COc1cc(OC)cc(-c2c(Sc3ccccc3)c3cc(-c4ccc(SC)cc4)ccc3n2C)c1,/,1,/,2,/,/,/,/
COc1ccc2nc(/N=C\N(C)C)sc2c1,14,1,3,-1,-3,9,/,/
CCC(=O)c1ccc(OCc2ccc(C(=O)OC)cc2)c(OC)c1,10,1,1,5,-1,2,/,/
N#Cc1c(N)nc2c(c1-c1ccc3c(c1)OCO3)CCc1ccccc1-2,13,-2,2,-1,1,17,/,/
COc1ccc(-c2cc3nc4n(c(=O)c3s2)CCC4)cc1,22,4,-5,1,30*,-5,80*,68*
O=C(O)COCC(=O)NCc1nc(-c2ccc(C(F)(F)F)cc2)no1,-1,-3,0,0,1,-12,/,/
O=[N+]([O-])c1ccc2nc(/C=C/c3ccc(Cl)cc3)[nH]c2c1,15,0,0,-2,28*,-23,6,1
CN(Cc1ccco1)C(=O)c1cccc2c1C(=O)N(Cc1cccnc1)C2,/,-2,/,/,/,/,/,/
CC1(C)Oc2ccc(NC(=O)C3COc4ccccc4O3)cc2O1 (stereo unspecified),-4,2,2,-1,27*,-11,49*,44*
CC(C)(C)OC(=O)NCCc1ccccc1/C=C/S(=O)(=O)NCc1ccccc1,/,-2,/,/,/,/,/,/
O=C1NC[C@H](CCCCN2C[C@H](Cc3ccccc3)N(CCc3ccccc3)C(=O)C2=O)N(CCC2CCCCC2)C1=O,/,3,/,0,/,/,/,/
